Bioassay records: PubChem, National Center for Advancing Translational Sciences (NCATS)
Sampled rows, rich in hits. Any-hit rate of the full collection: about 9.4%.
NPC1 promoter act: activates the NPC1 promoter; Huh7 NPC1 promoter luciferase reporter, 24 h; Potency, µM (highest dose often 9.22 µM), inactives show at the top dose activation, usual class: activators; 320,000 tested, 2.4% active; AID 485313; also: % of control where 0% means no effect; nearly all actives have a fitted effect of over 60% in size
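NPC1 promoter–luciferase Huh7 cells; 24 h compound; luminescence.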
ELG1 genotoxic: induces genotoxicity in HEK293T cells with luciferase-tagged ELG1. HEK293T ELG1-luciferase reporter, luminescence, 16 h. Potency, µM (series often up to 46 µM), for the others: at the highest dose activity change, positive = activation, actives largely listed as activators. 330,000 tested, 1.3% active. AID 504466; also: % of control where 0% means no effect; nearly all actives have a fitted effect of over 60% in size
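16 hr compound incubation (37 °C, 5% CO2) of HEK293T cells carrying luciferase-tagged ELG1; luciferase then measured by ONE-Glo luminescence after 30 min at RT.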
FLuc counter: inhibits or activates purified firefly luciferase, miR-21 counter-screen; purified FLuc, Km substrates, luminescence inhibition; 360,000 tested, 6.9% active; P08659; Potency, µM (doses to about 57.5 µM), inactives show at the top dose activity change, negative = inhibition, hits mostly inhibitors;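 also: plate controls were vehicle for no effect and reference inhibitor for full effect; nearly all actives have a fitted effect of over 55% in size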
Target sequence (P08659 whole entry, looked up): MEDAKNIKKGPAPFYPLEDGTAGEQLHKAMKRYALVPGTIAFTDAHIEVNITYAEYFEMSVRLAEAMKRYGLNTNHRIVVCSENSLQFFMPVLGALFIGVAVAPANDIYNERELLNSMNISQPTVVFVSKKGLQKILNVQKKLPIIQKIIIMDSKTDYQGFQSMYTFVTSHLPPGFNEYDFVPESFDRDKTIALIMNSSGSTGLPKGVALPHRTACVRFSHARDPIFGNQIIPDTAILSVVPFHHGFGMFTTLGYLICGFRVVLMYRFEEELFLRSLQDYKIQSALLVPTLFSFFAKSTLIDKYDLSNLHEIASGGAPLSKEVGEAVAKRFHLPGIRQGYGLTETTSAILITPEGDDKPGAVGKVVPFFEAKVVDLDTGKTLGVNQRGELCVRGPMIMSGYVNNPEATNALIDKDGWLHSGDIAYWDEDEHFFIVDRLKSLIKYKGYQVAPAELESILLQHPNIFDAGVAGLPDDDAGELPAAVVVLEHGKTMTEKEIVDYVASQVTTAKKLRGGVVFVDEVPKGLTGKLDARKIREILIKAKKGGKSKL
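Biochemical qHTS of compounds, final roughly 60 µM downward over six points, against 10 nM purified firefly luciferase using Km concentrations of substrates (10 uM D-luciferin, 10 uM ATP) in Tris acetate pH 7.5 buffer; luminescence output.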
Rab9 promoter act: activates the Rab9 promoter. Huh7 Rab9 promoter-luciferase reporter, luminescence, 24 h. Potency, µM (top dose mostly 9.22 µM), for the others: at the top dose activation, negative = inhibition, hits mostly activators. 320,000 tested, 2.8% active. AID 485297; also: % of control where 0% means no effect; nearly all actives have a fitted effect of over 60% in size
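Huh7 cells stably carrying Rab9 promoter–luciferase reporter, plated 1500 cells/well, compound added after 2 h and incubated 24 h at 37 °C; luciferase luminescence then read after 10 min with detection reagent.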
SMN2 splice enh: increases expression of the SMN2 splice variant; HEK293 SMN2-luciferase splicing reporter, luminescence, 30-36 h; Potency, µM (doses to about 46.1 µM), inactives show at the highest dose activity change, positive = activation, actives largely listed as activators; 210,000 tested, 2.8% active; also: % of control where 0% means no effect; nearly all actives have a fitted effect of over 55% in size
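HEK293 cells carry an SMN2 minigene-luciferase reporter in which exon 7 inclusion puts luciferase in frame. Cells were seeded at 2000 cells/well, attached for 10-12 hours, then exposed to compounds for 30-36 hours at 37C before ONE-Glo luminescence.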
ELG1 repair inh: ELG1-dependent DNA repair inhibition; 330,000 tested, 2.3% active; Potency, µM (top dose mostly 46.1 µM), for the others: at the highest dose activity change, negative = inhibition, most hits filed as inhibitors; HEK293T ELG1-luciferase reporter, luminescence, 16 h; DNA damage induced by 5-fluorouridine; AID 504467; also: % is scaled to controls: 0 for no effect and ±100 for the full control effect; nearly all actives have a fitted effect of over 55% in size
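HEK293T cells expressing luciferase-tagged ELG1 (2,000/well) received 5-Fluorouridine plus compound or DMSO for 16 hr at 37 °C. Luciferase was read by ONE-Glo luminescence after 30 min at room temperature.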
Numbers without * were called inactive; ? = inconclusive; . = not tested or not shown; [ ] = remark or other dose. Calls follow the shape of the dose curve; as a rule, active = well fitted curve in the direction sought with a large enough effect; inconclusive = small, poorly fitted or top-dose-only effect, or another doubt; inactive = no such curve, though single readings can be large; an effect the other way counts as inactive or inconclusive. Potency is read from the fitted curve at half-maximal effect.

SMILES | NPC1 promoter act | ELG1 genotoxic | FLuc counter | Rab9 promoter act | SMN2 splice enh | ELG1 repair inh
COc1cc(NC(=O)c2cc(-c3cccc(Cl)c3)on2)c(OC)cc1Cl | . | . | 3.7% | . | 3.3% | .
O=C(Nc1ccc2c(c1)OCCO2)c1coc2ccccc2c1=O | -1.0% | ? | 0.757µM* | 10.1% | 8.8% | ?
CCN(CC)C(=O)c1cc2c(=O)n3ccccc3nc2s1 | 24.2% | 16.4µM* | ? | 28.6% | ? | ?
O=C(Nc1ccccc1)C(=O)Nc1cccnc1 | 0.501µM* | ? | 3.01µM* | 0.398µM* | . | ?
Cc1cccc(C(=O)Nc2ccc3oc(-c4ccncc4)nc3c2)c1 | . | . | -2.2% | . | -14.8% | .
Cc1c(C(=O)N(Cc2ccco2)Cc2ccccc2Cl)oc2ccc(F)cc12 | . | . | -12.0% | . | -7.9% | .
O=C(C1CC(c2ccc(F)cc2)=NO1)N1CCCCC1 (centres undefined) | 3.16µM* | ? | 15.1µM* | ? | 28.2µM* | ?
CCC(=O)Nc1nc2cc(OC)ccc2s1 | 2.24µM* | ? | 12µM* | 1.41µM* | ? | ?
CCOc1ccccc1C(=O)N1CCC(c2nc3ccccc3o2)CC1 | . | . | -10.1% | . | . | .
Cc1ccccc1N1CC(c2nc3ccccc3n2Cc2ccc(Br)cc2)CC1=O (centres undefined) | . | . | 0.3% | . | . | .
CCOCCCn1c(SCC(=O)Nc2cc(C)ccc2C)nc2c(oc3ccccc32)c1=O | . | . | -1.1% | . | 5.7% | .
CC(C)Oc1ccc(S(=O)(=O)N2CCOCC2)cc1NC(=O)C1=NN(c2ccccc2)C(=O)CC1 | -5.0% | -1.7% | 7.4% | -6.8% | . | 10.3µM*
Nc1ccc(O)c2c(=O)cc(-c3ccccc3Cl)oc12 | 2.82µM* | ? | 2.69µM* | 2.82µM* | 11.2µM* | ?
CNC(=O)Cn1nc(C)c2ccccc2c1=O | 2.2% | 0.0% | -0.9% | 4.47µM* | 17.1% | 2.0%
O=c1cc(-c2ccccc2Cl)oc2cc(O)cc(O)c12 | 6.9% | 5.2% | 26.9µM* | 11.7% | -4.7% | 10.0%
Cc1ccc(NC(=O)NC2CCCCCCC2)cc1C | 3.98µM* | ? | 7.57µM* | 3.55µM* | . | ?
Cc1ccc(C(=O)Nc2cc([N+](=O)[O-])ccc2F)s1 | -4.1% | -1.3% | ? | -7.5% | -9.4% | 2.9%
CCC(CO)Nc1ncnc2c1cnn2-c1ccc(C)cc1 (centres undefined) | . | . | 3.38µM* | . | . | .
O=C(Nc1ccccc1C(F)(F)F)N1CCN(c2ccc3nnc(-c4ccc(F)cc4)n3n2)CC1 | -10.1% | -6.3% | 4.0% | -3.0% | -51.5% | 11.6µM*
COc1ccc(-n2cc3c(c2-c2cccc(Br)c2)c(=O)n(C)c(=O)n3C)cc1OC | . | . | 0.1% | . | . | .
CCOC(=O)c1ccc(CC(=O)c2ccc(O)cc2O)o1 | -4.5% | -15.2% | 4.7% | 1.5% | -2.1% | ?
Cc1nnc(SCC(=O)c2ccc(C(C)C)cc2)s1 | 28.6% | 9.8% | 9.53µM* | ? | 4.8% | ?
CS(=O)(=O)c1ccccc1C(=O)Nc1cccc(-c2nc3ccccc3o2)c1 | -3.8% | -5.6% | 10.7µM* | -1.1% | . | -16.5%
Oc1ccc(Br)cc1/C=N/N1CCN(Cc2ccccc2)CC1 | 14.6% | 2.5% | ? | 3.2% | -18.4% | ?
O=C1CN(C(=O)c2ccc(Cl)cc2Cl)C(c2ccc(F)cc2)c2cc(F)ccc2N1 (centres undefined) | . | . | 3.6% | . | -15.5% | .
COc1ccc(C(=O)n2nc(C)cc2Nc2ccccc2)cc1 | 14.9% | 23.1µM* | 10.7µM* | 26.6% | 0.4% | ?
CC(=O)Nc1ccccc1C(=O)C(=O)Nc1ccc(C)c(F)c1 | 3.55µM* | ? | ? | 1.78µM* | 6.31µM* | ?
